Experimental data reported in PubChem BioAssay (Tox21).
Records with an inconclusive call do not appear. Where a call stands in place of a potency, no number is given. Values without a mark were called inactive. Active and inactive are the calls of the source. Calls follow the shape of the dose curve; as a rule, active = well fitted cell-killing curve with a large enough effect in the repeat runs; inconclusive = weak or mixed curves, or effect the other way; inactive = flat fitted curve, though single readings scatter.

Columns and labels:
[1] = cAMP Responsive Elements (CRE) small molecule antagonists, cell-based qHTS assay: qHTS cell viability counter screen (AID 2060913); also: nearly all actives have a fitted effect of over 40% in size
Summary of the method: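 Cytotoxicity counter screen multiplexed with the CRE-bla antagonist read: HEK293T cells in DMEM with dialyzed FBS and 25 mM HEPES were treated 3 hrs under 0.25 uM final NKH477, then viability measured by CellTiter-Glo luminescence.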

[2] = cAMP Responsive Elements (CRE) small molecule agonists, cell-based qHTS assay: qHTS cell viability counter screen (AID 2060914);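 also: viability read after 3 h of compound exposure; nearly all actives have a fitted effect of over 50% in size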
Summary of the method: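 CRE-bla HEK 293T cells, plated 18 h at 37 °C, were exposed to compounds for 3 h at 37 °C/5% CO2. Viability was then measured in the same wells by CellTiter-Glo luminescence after 30 min at room temperature.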

Row | Compound | Potency [1] | Potency [2] | viability change, negative = cytotoxic [1] | activity change, negative = cytotoxicity [2]
1 | O=C(O)CNC(=O)c1ccc([N+](=O)[O-])cc1 | inactive | inactive | – | –
2 | CN1Cc2c(N)cccc2C(c2ccccc2)C1 (stereo unspecified) | inactive | inactive | – | –
3 | CCCCN(CCC(=O)OCC)C(C)=O | inactive | inactive | – | –
4 | CCC(=O)Nc1ccc(O)cc1 | inactive | inactive | – | –
5 | CC1=CC(=O)CCC1 | inactive | inactive | – | –
6 | O=C(c1ccccc1)c1ccc2n1CCC2C(=O)O (stereo unspecified) | inactive | inactive | – | –
7 | CCCCOC(=O)CCCCCCCCC(=O)OCCCC | inactive | inactive | – | –
8 | CC(=O)OC(C)C | inactive | inactive | – | –
9 | C=CC(C)(O)CCCC(C)CCCC(C)CCCC(C)C (stereo unspecified) | inactive | inactive | – | –
10 | Nc1ccc(Nc2ccccc2)cc1 | inactive | inactive | – | –
11 | COc1ccc(NC(=O)CC(C)=O)cc1 | inactive | inactive | – | –
12 | O=c1[nH][nH]c2ccccc12 | inactive | inactive | – | –
13 | CC[C@H](C)[C@H](N)C(=O)O | inactive | inactive | – | –
14 | CC(=O)[C@@]1(O)CC[C@H]2[C@@H]3C[C@H](C)C4=CC(=O)C=C[C@]4(C)[C@@]3(F)[C@@H](O)C[C@@]21C | inactive | inactive | – | –
15 | CC(C)CCCC(=O)O | inactive | inactive | – | –
16 | CC(COc1ccccc1)NC(C)C(O)c1ccc(O)cc1 (stereo unspecified) | inactive | inactive | – | –
17 | Cc1c(-c2cccnc2)c2ccccc2n1CCCCC(=O)O | inactive | inactive | – | –
18 | CN(C)CCN1C(=O)c2ccccc2N(C)c2ccccc21 | inactive | inactive | – | –
19 | CC(=O)Oc1cc2c(s1)CCN(C(C(=O)C1CC1)c1ccccc1F)C2 (stereo unspecified) | inactive | inactive | – | –
20 | CCc1nn(C2CCCCC2)c2cc(C3(C#N)CCC(C(=O)O)CC3)ccc12 (stereo unspecified) | inactive | inactive | – | –
21 | C=CC(=O)OCCCC | inactive | inactive | – | –
22 | COCCOCCOCCO | inactive | inactive | – | –

Row | Compound | Potency [1] | Potency [2] | viability change, negative = cytotoxic [1] | activity change, negative = cytotoxicity [2]
23 | C[C@]12CCC(=O)C=C1[C@@H]1C[C@@H]1[C@H]1[C@@H]3[C@@H]4C[C@@H]4[C@@]4(CCC(=O)O4)[C@@]3(C)CC[C@@H]12 | inactive | inactive | – | –
24 | O=C1c2ccccc2C(=O)C1c1ccc2ccccc2n1 | inactive | inactive | – | –
25 | Cc1ccc(N)c(S(=O)(=O)O)c1 | inactive | inactive | – | –
26 | C=CCOC(=O)CC(C)C | inactive | inactive | – | –
27 | c1ccc(-c2ccccn2)nc1 | inactive | inactive | – | –
28 | CC(=O)CC(c1ccc([N+](=O)[O-])cc1)c1c(O)c2ccccc2oc1=O (stereo unspecified) | inactive | inactive | – | –
29 | O=C(c1ccc(F)cc1)C1CCN(CCn2c(=O)[nH]c3ccccc3c2=O)CC1 | inactive | inactive | – | –
30 | Cc1nc(-c2ccc(OCC(C)C)c(C#N)c2)sc1C(=O)O | inactive | inactive | – | –
31 | CCCCC(=O)O[C@]1(C(=O)CO)[C@H](C)C[C@H]2[C@@H]3CCC4=CC(=O)C=C[C@]4(C)[C@@]3(F)[C@@H](O)C[C@@]21C | inactive | inactive | – | –
32 | OCc1ccccc1 | inactive | inactive | – | –
33 | O=C(O)CNC(=O)c1ccccc1I | inactive | inactive | – | –
34 | C=CCn1c(=O)n(CC=C)c(=O)n(CC=C)c1=O | inactive | inactive | – | –
35 | O=C1CCCC(=O)O1 | inactive | inactive | – | –
36 | CCOC(=O)OCC | inactive | inactive | – | –
37 | O=C(/N=N/C(=O)OCc1ccccc1)OCc1ccccc1 | inactive | inactive | – | –
38 | Oc1ccc(CCNCCCCCCNCCc2ccccc2)cc1O | inactive | inactive | – | –
39 | C[C@@H]1CC[C@@]2(OC1)O[C@H]1C[C@H]3[C@@H]4CC[C@H]5C[C@@H](O)CC[C@]5(C)[C@H]4CC(=O)[C@]3(C)[C@H]1[C@@H]2C | – | – | 0.912% [at 8.39 µM] | -1.47% [at 8.39 µM]
40 | NC(=O)CCCCC1CCSS1 (stereo unspecified) | inactive | inactive | – | –
41 | Cc1ccccc1C#N | inactive | inactive | – | –
42 | CC(C)(C)c1cc(Cc2cc(C(C)(C)C)c(O)c(C(C)(C)C)c2)cc(C(C)(C)C)c1O | inactive | inactive | – | –
43 | CC(=O)O[C@@]12CO[C@@H]1C[C@H](O)[C@@]1(C)C(=O)[C@H](O)C3=C(C)[C@@H](OC(=O)[C@H](O)[C@@H](NC(=O)OC(C)(C)C)c4ccccc4)C[C@@](O)([C@@H](OC(=O)c4ccccc4)[C@H]21)C3(C)C | inactive | inactive | – | –
